According to PubChem BioAssay (Tox21):
Inconclusive results are not listed. Activity calls are given as the source filed them. Calls come from the whole dose curve; as a rule, active = well fitted curve in the direction sought with a large enough effect in the repeat runs; inconclusive = weak or mixed curves; inactive = no such curve, though single readings can be large; an effect the other way counts as inactive or inconclusive. Non-standard residues stand in square brackets, D forms with d. Residues, ends and D or L forms follow the SMILES beside them. pGlu = O=C1CC[C@@H](C(=O)O)N1

Test: qHTS assay to identify small molecule antagonists of the thyroid receptor (TR) signaling pathway - cell viability counter screen (AID 743064); note: nearly all actives have a fitted effect of over 50% in size
Details: GH3.TRE-Luc viability, CellTiter-Fluor, 24 h; series mostly up to 70.3 µM; activity change, negative = cytotoxic: at the top concentration
Procedure, shortened: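 GH3.TRE-Luc cells, 4 h pre-plating; cpd + T3 1 nM final; 37 °C 23.5 h; CellTiter-Fluor 30 min; fluorescence read.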
% is set by controls: 0 for no effect and ±100 for the full control effect; potency is the fitted concentration of half-maximal effect.

SMILES | activity change, negative = cytotoxic | Potency
NC[C@@H]1O[C@H](O[C@H]2[C@@H](O)[C@H](O[C@@H]3[C@@H](O)[C@H](N)C[C@H](N)[C@H]3O[C@H]3O[C@H](CO)[C@@H](O)[C@H](O)[C@H]3N)O[C@@H]2CO)[C@H](N)[C@@H](O)[C@@H]1O | 4.92% (inactive) | 
O=P(O)(O)C(Sc1ccc(Cl)cc1)P(=O)(O)O | -8.31% (inactive) | 
CC[C@H](C)[C@H](NC(=O)[C@H](Cc1ccccc1)NC(=O)[C@H](C)NC(=O)[C@H](CC(=O)O)NC(=O)[C@H](CCCCN)NC(=O)[C@H](CO)NC(=O)[C@@H]1CCCN1C(=O)[C@@H]1CCC(=O)N1)C(=O)NCC(=O)N[C@@H](CC(C)C)C(=O)N[C@@H](CCSC)C(N)=O ([pGlu]PSKDAFIGLM-NH2) | 21.1% (inactive) | 
Cc1cccc(Nc2ncccc2C(=O)O)c1C | 10.8% (inactive) | 
CCCCCC(O)/C=C/C=O (stereo not given) | 10.6% (inactive) | 
OCCO[C@@H]1[C@@H](O)[C@H](O)[C@@H](CO)O[C@@H]1O | -0.0381% (inactive) | 
N[C@H](CCC(=O)O)C(=O)O | 25.2% (inactive) | 
Cc1ccc(C2(O)CCN(CCCC(=O)c3ccc(F)cc3)CC2)cc1 |  | 13.3 µM (active)
CO[C@H]1O[C@@H]2O[C@@]3(C)CC[C@H]4[C@H](C)CC[C@@H]([C@H]1C)[C@@]24OO3 | -3.33% (inactive) | 
CC1=C(/C=C/C(C)=C/C=C/C(C)=C/C(=O)Oc2c(C)c(C)c3c(c2C)CC[C@@](C)(CCC[C@H](C)CCC[C@H](C)CCCC(C)C)O3)C(C)(C)CCC1 | 20.7% (inactive) | 
O=C(O)[C@@H](O)[C@H](O)[C@H](O)[C@@H](O)C(=O)O (tested in a mixture with another compound) | -2.2% (inactive) | 
O=C(Cn1c(=O)sc2ccc(Cl)cc21)N1CCN(CCO)CC1 | 0.738% (inactive) | 
c1ccc2c(c1)Sc1ccccc1N2CCN1CCCC1 |  | 11.9 µM (active)
O=C(O)C1CCCN1 (stereo not given) | 24.6% (inactive) | 
CCCCC(=O)OCC(=O)[C@]1(O)Cc2c(O)c3c(c(O)c2[C@@H](O[C@H]2C[C@H](NC(=O)C(F)(F)F)[C@H](O)[C@H](C)O2)C1)C(=O)c1c(OC)cccc1C3=O |  | 9.44 µM (active)

Test: qHTS assay to identify small molecule antagonists of the thyroid receptor (TR) signaling pathway (AID 743065); note: nearly all actives have a fitted effect of over 55% in size
Details: GH3.TRE-Luc, T3-stimulated luciferase inhibition, 23.5 h; series mostly up to 70.3 µM; activity, negative = inhibition: at the top concentration
Procedure, shortened: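 GH3.TRE-Luc rat pituitary cells carrying two TR response elements driving luciferase were plated for 4 h, given compound plus 1 nM T3 (final), and incubated 23.5 h at 37 C. ONE-Glo luminescence measured reporter inhibition; CellTiter-Fluor fluorescence tracked cytotoxicity.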

SMILES | activity, negative = inhibition | Potency
FC(F)(F)C(F)(F)C(F)(F)C(F)(F)C(F)(F)C(F)(F)F | 8.29% (inactive) | 
Nc1ncnc2c1ncn2CCOCP(=O)(O)O | 16.6% (inactive) | 
CCCCCCCCCCCCCCCC(=O)OC[C@@H](NC(=O)C(Cl)Cl)[C@H](O)c1ccc([N+](=O)[O-])cc1 | -14.4% (inactive) | 
C/C(=C(\CCOC(=O)c1ccccc1)SS/C(CCOC(=O)c1ccccc1)=C(/C)N(C=O)Cc1cnc(C)nc1N)N(C=O)Cc1cnc(C)nc1N |  | 23.7 µM (active)
CCOC(=O)[C@H](CCc1ccccc1)N[C@@H](C)C(=O)N1CC2(C[C@H]1C(=O)O)SCCS2 | 0.746% (inactive) | 
CC(=O)N=c1sc(S(N)(=O)=O)nn1C | 13.3% [at 32.5 µM] (inactive) | 
O=C(O[C@H]1CN2CCC1CC2)N1CCc2ccccc2[C@@H]1c1ccccc1 |  | 23.7 µM (active)
CCCCc1cc2c(=O)c(C(=O)OC)c[nH]c2cc1OCc1ccccc1 | -5.03% (inactive) | 
CCNC(=O)[C@@H]1CCCN1C(=O)[C@H](CCCN=C(N)N)NC(=O)[C@H](CC(C)C)NC(=O)[C@@H](Cc1c[nH]c2ccccc12)NC(=O)[C@H](Cc1ccc(O)cc1)NC(=O)[C@H](CO)NC(=O)[C@H](Cc1c[nH]c2ccccc12)NC(=O)[C@H](Cc1cnc[nH]1)NC(=O)[C@@H]1CCC(=O)N1 |  | 1.33 µM (active)
O=C(Nc1ccc(Br)cc1)c1cc(Br)c(Br)s1 |  | 13.3 µM (active)
COc1ccccc1N1CCN(CCCC(=O)c2ccc(F)cc2)CC1 | -24.2% (inactive) | 
C[C@H](N)C(=O)N[C@@H](C)P(=O)(O)O | 7.5% (inactive) | 
O=P(O)(O)C(Sc1ccc(Cl)cc1)P(=O)(O)O | -0.751% (inactive) | 
CCCCCC(O)/C=C/C=O (stereo not given) | 0.0986% (inactive) | 
CC(O)CN(C)C (stereo not given) | 12.5% (inactive) | 
CC1=C(/C=C/C(C)=C/C=C/C(C)=C/C(=O)Oc2c(C)c(C)c3c(c2C)CC[C@@](C)(CCC[C@H](C)CCC[C@H](C)CCCC(C)C)O3)C(C)(C)CCC1 | 38.1% (inactive) | 
O=C(O)[C@@H](O)[C@H](O)[C@H](O)[C@@H](O)C(=O)O (tested in a mixture with another compound) | 2.61% (inactive) | 
NS(=O)(=O)c1cc2c(cc1Cl)NC(Cc1ccccc1)NS2(=O)=O (stereo not given) | 2.41% (inactive) | 
c1cnc2cc3c(cc2n1)[C@@H]1CNC[C@H]3C1 | -9.94% (inactive) | 
NCCCC[C@H](NC(=O)[C@@H]1CCCN1C(=O)[C@@H]1CSSC[C@H](N)C(=O)N[C@@H](Cc2ccccc2)C(=O)N[C@@H](Cc2ccccc2)C(=O)N[C@@H](CCC(N)=O)C(=O)N[C@@H](CC(N)=O)C(=O)N1)C(=O)NCC(N)=O | -3.31% (inactive) | 
